Active and inactive are the calls of the source. No rule for the calls is given here.
The compounds below were run against Pantothenate synthetase (Mycobacterium tuberculosis (strain ATCC 25618 / H37Rv)) (UniProt P9WIL5) (assay: Coupled enzyme confirmation of inhibitors against recombinant Mtb PanC (AID 375;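 also: 0% = full reaction with vehicle and 100% = no enzyme background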)). Details: coupled enzyme assay; at 10 µM, stronger effect = higher value.
Chain of Pantothenate synthetase (Mycobacterium tuberculosis (strain ATCC 25618 / H37Rv)) (P9WIL5 whole entry, looked up): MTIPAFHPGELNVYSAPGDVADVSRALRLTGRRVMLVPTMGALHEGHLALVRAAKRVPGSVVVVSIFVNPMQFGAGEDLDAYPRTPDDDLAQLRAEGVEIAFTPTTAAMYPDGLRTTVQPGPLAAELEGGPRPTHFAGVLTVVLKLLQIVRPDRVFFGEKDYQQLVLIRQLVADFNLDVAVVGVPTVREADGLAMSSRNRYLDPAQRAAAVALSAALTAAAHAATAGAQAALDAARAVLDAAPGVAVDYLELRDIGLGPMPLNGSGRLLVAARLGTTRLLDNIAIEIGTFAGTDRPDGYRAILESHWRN

Structure (SMILES) | inhibition
CCC1CCCCN1CCNS(=O)(=O)c1ccc2c(c1)oc(=O)n2C (stereo not given) | 1% (inactive)
O=C(CCN1C(=O)C2C3C=CC(C3)C2C1=O)Nc1c(F)cc(F)cc1Br (stereo not given) | 0% (inactive)
COc1ccc2c(c1)C(C)=CC(C)(C)N2C(=O)C(C)N1C(=O)c2ccccc2C1=O (stereo not given) | 4% (inactive)
O=C(Oc1cc2oc(=O)c3c(c2cc1Cl)CCCC3)c1ccco1 | 0% (inactive)
COc1ccc2nc(NC(=O)C3CCCN(S(=O)(=O)c4cccc5nsnc45)C3)sc2c1 (stereo not given) | 5% (inactive)
CCOC(=O)C1CCN(c2c(N3CCCC(C(=O)OCC)C3)c(=O)c2=O)CC1 (stereo not given) | 6% (inactive)
COc1ccccc1C(=O)Nc1ccc(S(=O)(=O)N2CCCC2)cc1 | 4% (inactive)
CC1CCCc2sc3nc(NCc4ccco4)n4ncnc4c3c21 (stereo not given) | 0% (inactive)
Cc1ccc(C)c(N(CC(=O)NC2CCCC2)C(=O)CCCC(=O)Nc2ccccn2)c1 | 2% (inactive)
CC1CCCCC1NC(=O)c1nn(C)c(=O)c2ccccc12 (stereo not given) | 0% (inactive)
COc1cc2c(C#N)c(N3CCN(c4ccccc4OC)CC3)nc(N)c2c(N)n1 | 0% (inactive)
CCCn1cnc2c(cnn2-c2ccc(F)cc2)c1=O | 4% (inactive)
Cc1ccc(-c2nc3ccccc3[nH]2)s1 | 0% (inactive)
Cc1cc(-n2c(C)cc(C(=O)CSc3nc4ccccc4c(=O)n3Cc3ccco3)c2C)no1 | 0% (inactive)
C=CCNC(=O)c1ccc(Cl)cc1Cl | 0% (inactive)
CN(C)Cc1c(O)ccc2oc(Cc3ccccc3)cc12 | 8% (inactive)
COc1cccc(N2C(=O)N(c3ccccc3Cl)C3CS(=O)(=O)CC32)c1 (stereo not given) | 3% (inactive)
CC(=O)Nc1ccc2nc(-c3cccnc3)[nH]c2c1 | 0% (inactive)
OCc1nc2ccccc2n1CC(O)Cn1ccc2ccccc21 (stereo not given) | 1% (inactive)
Cn1c(=O)c2ccccc2n(Cc2ccccc2F)c1=O | 0% (inactive)

Structure (SMILES) | inhibition
COC(=O)c1cc(OC)c(OC)cc1NC(=O)CCC1CCCC1 | 0% (inactive)
O=C(CN(Cc1ccc(F)cc1)C(=O)c1ccco1)NCc1ccc(F)cc1 | 0% (inactive)
COc1ccc(C2C(C#N)=C(N)OC3=C2C(=O)CC(C)C3)c(OC)c1OC (stereo not given) | 0% (inactive)
CCOC(=O)N1CCN(C(=O)CSc2nnc(COc3ccccc3)o2)CC1 | 2% (inactive)
COc1ccccc1NC(=O)CSc1nnnn1-c1ccc2c(c1)OCO2 | 0% (inactive)
O=C(CN(CCc1ccccc1)C(=O)CNS(=O)(=O)c1ccccc1)NCC1CCCO1 (stereo not given) | 0% (inactive)
CCOC(=O)N1CCC(NC(=O)c2cc(C(=O)NC3CCCC3)ccc2CO)CC1 | 1% (inactive)
c1ccc(Cn2ncc3c2ncn2c(-c4ccncc4)nnc32)cc1 | 0% (inactive)
CC1CCN(Cc2nc3c(c(=O)n(C)c(=O)n3C)n2Cc2cccc3ccccc23)CC1 | 0% (inactive)
CCC1(NC(C)=O)CC2CC1CC2NC(C)=O (stereo not given) | 0% (inactive)
CCOc1ccccc1N(CC(=O)NC1CCCC1)C(=O)CCCC(=O)Nc1ccccn1 | 5% (inactive)
O=C(NCCSc1c[nH]c2ccccc12)c1ccc(Br)o1 | 1% (inactive)
COC(=O)c1ccc(C2CC(=O)Nc3cc(OC)c(OC)c(OC)c32)cc1 (stereo not given) | 0% (inactive)
O=C(NCCN1CCOCC1)c1ccc2c(c1)N(Cc1ccccc1)C(=O)CS2 | 0% (inactive)
COc1ccc(N2CCN(c3oc(COc4ccccc4)nc3C#N)CC2)cc1 | 0% (inactive)
Cc1cccc(CS(=O)(=O)Cc2ccc(C(=O)NCC3CCCO3)o2)c1 (stereo not given) | 0% (inactive)
Cc1cc(C)n(-c2nnc(C)n2/N=C/c2ccco2)n1 | 1% (inactive)
Nc1cc(N)cc(-c2nc3ccccc3o2)c1 | 4% (inactive)
CSCCC(NC(=O)c1ccco1)C(=O)O (stereo not given) | 0% (inactive)
C=CCn1c(-c2ccccc2)c[nH]c1=S | 0% (inactive)

From PubChem BioAssay
